Where “and” joins values, the source holds several entries; their conditions need not be identical. Identical values can stand only once. The campaign covered roughly 5,500 compounds. About 2,000 (36%) were called active. Not shown: some 18% with an inconclusive outcome. Rule as the data show it: active = normalized growth mostly below about 0.91 (no sharp cut-off); inconclusive = no clear call, values can overlap the other calls; inactive = mostly above about 0.92. Some of the results follow.
Experiment: chemical genetic growth profiling, strain panel (AID 1159580);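 also: tested at 20 µM; growth read once vehicle control cultures reached saturation at 30 °C; 1 = growth at the plate median or of vehicle wells; lower values mean less growth of the strain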
Settings: S. cerevisiae deletion strains, growth OD

Measured: normalized growth

C#CC1(O)CCC2C3CCC4=CC(=O)CCC4(C)C3CCC21C (stereo unspecified)
active: locus YDR137W, strain rgp1, hits give low values 1.19 [resistant]
inactive: locus YAL021C, strain ccr4, hits give low values 0.973 | locus YAL026C, strain drs2, hits give low values 0.982 | locus YAL030W, strain snc1, hits give low values 0.995 | locus YBL061C, strain skt5, hits give low values 0.96 | locus YBR009C, strain hhf1, hits give low values 0.979 | locus YBR021W, strain FUR4, hits give low values 0.985 | locus YBR023C, strain chs3, hits give low values 0.981 | locus YBR171W, strain sec66, hits give low values 0.981 | locus YBR229C, strain ROT2, hits give low values 0.985 | locus YBR231C, strain swc5, hits give low values 0.977 | locus YBR279W, strain paf1, hits give low values 0.985 | locus YCL011C, strain gbp2, hits give low values 0.994 | locus YCL016C, strain dcc1, hits give low values 0.968 | locus YCL029C, strain bik1, hits give low values 0.984 | locus YCL069W, strain vba3, hits give low values 1 | locus YCR088W, strain abp1, hits give low values 0.992 | locus YDL005C, strain med2, hits give low values 0.976 | locus YDL035C, strain GPR1, hits give low values 0.981 | locus YDL040C, strain nat1, hits give low values 0.97 | locus YDL074C, strain BRE1, hits give low values 1.01 | locus YDL101C, strain DUN1, hits give low values 0.979 | locus YDL185W, strain tfp1, hits give low values 0.981 | locus YDL192W, strain arf1, hits give low values 0.98 | locus YDR001C, strain nth1, hits give low values 0.977 | locus YDR069C, strain doa4, hits give low values 0.933 | locus YDR101C, strain arx1, hits give low values 1.02 | locus YDR159W, strain sac3, hits give low values 0.937 | locus YDR162C, strain NBP2, hits give low values 0.971 | locus YDR195W, strain ref2 0.975 | locus YDR297W, strain sur2, hits give low values 0.98 | locus YDR318W, strain mcm21, hits give low values 0.97 | locus YDR334W, strain swr1, hits give low values 0.954 | locus YDR335W, strain msn5, hits give low values 0.981 | locus YDR388W, hits give low values 0.976 | locus YDR392W, strain spt3, hits give low values 0.918 | locus YDR502C, strain sam2, hits give low values 0.985 | locus YEL003W, strain gim4, hits give low values 0.976 | locus YEL037C, strain rad23, hits give low values 0.969 | locus YEL061C, strain CIN8 (second series), hits give low values 0.965 | locus YEL061C, strain CIN8, hits give low values 0.996 | locus YER015W, strain faa2, hits give low values 0.992 | locus YER016W, strain bim1, hits give low values 0.996 | locus YER110C, hits give low values 0.968 | locus YER111C, strain swi4, hits give low values 0.99 | locus YER155C, strain BEM2 (second series), hits give low values 1.02 | locus YER155C, strain BEM2, hits give low values 0.982 | locus YER167W, strain BCK2, hits give low values 0.994 | locus YFR010W, strain ubp6, hits give low values 0.995 | locus YGL078C, strain dbp3, hits give low values 0.95 | locus YGL086W, strain mad1, hits give low values 1.01 | locus YGL167C, strain pmr1, hits give low values 0.976 | locus YGL173C, strain kem1, hits give low values 0.986 | locus YGL227W, strain vid30, hits give low values 0.983 | locus YGL240W, strain doc1, hits give low values 0.987 | locus YGL248W, strain PDE1, hits give low values 0.99 | locus YGL253W, strain hxk2, hits give low values 0.978 | locus YGR135W, strain pre9, hits give low values 0.947 | locus YGR252W, strain gcn5, hits give low values 0.956 | locus YHR013C, strain ard1, hits give low values 0.994 | locus YHR027C, strain rpn1, hits give low values 0.948 | locus YHR030C, strain SLT2, hits give low values 0.998 and 1 | locus YHR079C, strain IRE1 (second series), hits give low values 0.983 | locus YHR079C, strain IRE1, hits give low values 1 | locus YHR094C, strain hxt1, hits give low values 0.968 | locus YHR129C, strain ARP1, hits give low values 0.999 | locus YHR142W, strain chs7, hits give low values 0.98 | locus YHR200W, strain rpn10, hits give low values 0.986 | locus YIL066C, strain RNR3, hits give low values 0.989 | locus YIL073C, strain SPO22, hits give low values 0.933 | locus YIL125W, strain kgd1, hits give low values 0.978 | locus YIR030C, strain dcg1, hits give low values 0.984 | locus YJL092W, strain hpr5, hits give low values 0.977 | locus YJL095W, strain BCK1 (second series), hits give low values 0.981 | locus YJL095W, strain BCK1, hits give low values 0.981 and 1.01 | locus YJL115W, strain asf1, hits give low values 0.954 | locus YJL129C, strain trk1, hits give low values 0.97 | locus YJL134W, strain LCB3, hits give low values 0.983 | locus YJL154C, strain vps35, hits give low values 0.972 | locus YJL164C, strain tpk1, hits give low values 0.978 | locus YJL166W, strain qcr8, hits give low values 0.983 | locus YJL168C, strain set2, hits give low values 0.977 | locus YJL187C, strain SWE1 (second series), hits give low values 1.01 | locus YJR043C, strain POL32, hits give low values 1.03 | locus YJR066W, strain TOR1, hits give low values 0.957 | locus YJR075W, strain HOC1, hits give low values 1

Source: PubChem BioAssay AID1159580 (chemical genetic matrix, 2015)
